Shown are actives, neighbours in structure and some others; about 2.5% of the full set was active somewhere.
SUMO HTRF inh = SUMOylation inhibition; P63279; HTRF SUMOylation assay, SAE1/SAE2 + UBC9, in vitro; inhibition, % at 35 µM; hit rate 0.36% among 290,000; AID 2006; in the data active = inhibition above about 50%, passing the limit was not always enough; inconclusive = no clear call, values can overlap the other calls
G6PDH counter = counter-screen for G6PDH assay hits: L. mesenteroides G6PDH inhibition | inhibition, % at 5 µM | AID 1020 | hit rate 0.12% among 200,000 | Purified L. mesenteroides G6PDH, diaphorase/resazurin coupled fluorescence, 45 min; in the data active = inhibition above about 50%
PfM18AAP inh = blocks P. falciparum M18 aspartyl aminopeptidase; inhibition, % at 7.35 µM; recombinant PfM18AAP, H-Glu-NHMec fluorogenic cleavage; AID 1822; hit rate 1.2% among 290,000;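 active = inhibition above the campaign mean inhibition over all tested compounds plus 3 SD, cut at about 28% in these data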;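 also: 0% = plate median of test compound wells and 100% = 2 mM ZnCl2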
PHOSPHO1 block = inhibitors of human PHOSPHO1 phosphatase; inhibition, % at 13.3 µM; Q8TCT1; AID 1565; recombinant PHOSPHO1, absorbance phosphatase assay; hit rate 1.1% among 290,000; in the data active = inhibition above about 60%
HDAC3 inh = blocks human histone deacetylase 3; O15379; recombinant HDAC3, fluorogenic peptide/trypsin coupled, fluorescence; inhibition, % at 8.3 µM; hit rate 0.15% among 320,000; in the data active = inhibition above about 26%, passing the limit was not always enough; inconclusive = no clear call, values can overlap the other calls
Target sequence (O15379 whole entry, looked up): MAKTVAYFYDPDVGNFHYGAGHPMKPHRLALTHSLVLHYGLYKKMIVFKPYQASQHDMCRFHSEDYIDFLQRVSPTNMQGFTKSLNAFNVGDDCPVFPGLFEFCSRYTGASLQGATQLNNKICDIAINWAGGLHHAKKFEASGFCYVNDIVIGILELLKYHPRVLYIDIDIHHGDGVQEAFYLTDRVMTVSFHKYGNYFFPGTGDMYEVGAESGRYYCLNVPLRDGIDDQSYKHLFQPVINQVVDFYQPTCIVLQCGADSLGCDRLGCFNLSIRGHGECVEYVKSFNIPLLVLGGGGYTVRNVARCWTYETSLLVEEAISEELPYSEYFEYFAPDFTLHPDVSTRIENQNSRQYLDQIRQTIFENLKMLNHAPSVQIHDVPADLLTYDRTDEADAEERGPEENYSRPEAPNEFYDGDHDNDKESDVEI
p97 inhibitor = human p97 ATPase inhibition; P55072; recombinant p97 ATPase, Kinase-Glo ATP luminescence, 3 h; inhibition, % at 8 µM; hit rate 0.42% among 220,000; in the data active = inhibition above about 15%;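 also: 0% = DMSO vehicle and 100% = wells lacking enzyme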
Numbers without * were called inactive; ? = inconclusive; . = no result given.

SMILES | SUMO HTRF inh | G6PDH counter | PfM18AAP inh | PHOSPHO1 block | HDAC3 inh | p97 inhibitor
Cc1ccc(C(=O)c2coc3c2C(=O)C(=O)c2ccccc2-3)cc1 | 29.1 | 58.5* | 10.3 | 84.6* | 0.2 | 1.8
CC[n+]1c(/C=C/Nc2ccccc2)sc2ccccc21 | 20.2 | -3.6 | 30.4* | 97.7* | ? | 1.3
N#Cc1c(NC(=O)CSc2nnc(-c3ccco3)n2-c2ccccc2)sc2c1CCC2 | 22.2 | 5.4 | 3.5 | 3.2 | 1.2 | 0.7
Cc1ccc(Cl)cc1NC(=O)CCC(=O)NCc1ccco1 | -0.3 | . | -2.4 | 19.1 | -0.5 | .
Cc1ccc(C(=O)Cn2c(-c3ccccc3)noc2=O)cc1 | 1.0 | 10.5 | 3.0 | 61.5* | -2.5 | 0.3
Nc1c(C(=O)N2CCCC2)sc2nc(-c3ccccc3)ccc12 | 28.3 | . | 12.2 | 10.5 | 14.2 | -0.5
CN1CCc2c(sc(NC(=O)c3ccc(S(=O)(=O)N4CCc5ccccc54)cc3)c2C(N)=O)C1 | -38.3 | . | 7.4 | 41.6 | . | 14.7*
CN=c1scc(-c2ccc([N+](=O)[O-])cc2)n1/N=C/c1ccco1 | 23.4 | 0.9 | 7.8 | 32.2 | 2.9 | 4.4
COc1ccc(CC(=O)NNC(=S)Nc2ccccc2)cc1Br | -81.1 | -9.0 | 3.9 | 93.0* | -0.7 | 4.5
Nc1ccc(Oc2ncccn2)cc1 | -3.4 | . | 28.3* | . | -1.7 | .
Cc1ccc(C(=O)NCCN2C3=NC[C@H](Cc4ccc(O)cc4)N3C[C@H]2Cc2ccc(O)cc2)cc1Br | -7.3 | . | . | 35.7 | -1.3 | .
COc1ccc(NC(=O)Nc2nc3ccccc3s2)cc1 | 8.8 | . | -6.2 | 11.7 | -3.1 | 0.4
COc1cc(C(=O)NNC(=O)c2ccccc2Br)ccc1OCC(=O)N1CCOCC1 | . | . | . | . | 11.9 | .
CCC(C)(C)n1nnnc1C(c1cc2cccc(C)c2[nH]c1=O)N1CCCC1 (configuration not stated) | 9.0 | -20.2 | -7.0 | 14.1 | -1.8 | -1.0
C#CCOC(=O)c1ccccc1C(=O)n1nnc2ccccc21 | 12.8 | 4.1 | -8.3 | 13.6 | 93.9* | -5.3
O=C(CN1C(=O)/C(=C/c2ccccc2Cl)SC1=S)NC1C=CS(=O)(=O)C1 (configuration not stated) | . | . | 27.8 | 75.4* | -1.0 | .
O=C(Nc1nccs1)c1cccc(N2C(=O)c3cccc4c([N+](=O)[O-])ccc(c34)C2=O)c1 | 30.0 | 9.2 | -2.7 | 78.0* | 1.4 | -1.2
CC(C)C(=O)NNc1nc2ccccc2s1 | 13.7 | -20.2 | 11.4 | 3.6 | -2.3 | 0.1
Cc1cc2ncn(/N=C/c3ccc([N+](=O)[O-])o3)c2cc1C | 28.3 | 10.6 | 10.5 | 68.7* | -5.6 | 3.6
CC1(c2ccc3ccccc3c2)NC(=O)N(CC(=O)N2CCCC(C(F)(F)F)C2)C1=O (configuration not stated) | . | . | . | . | 2.1 | .
O=C(O)CC1S/C(=N/N=C/C=C/c2ccccc2)NC1=O (configuration not stated) | 7.0 | 5.1 | 3.9 | 11.1 | ? | -3.9
CCOC(=O)CSc1n[nH]c(NC(=O)c2ccc(F)cc2)n1 | 9.9 | 1.8 | 0.0 | 24.4 | 50.5* | 0.9
Cc1cccc(COC(=O)C(Cc2ccccc2)NC(N)=O)c1 (configuration not stated) | 12.6 | . | 3.9 | 40.9 | 0.6 | .
Cc1cc(/C=C2/NC(=O)N(Cc3ccccc3F)C2=O)c(C)n1-c1ccccn1 | 6.5 | -9.3 | 1.9 | -13.0 | 44.1* | 4.2
CN1c2ccccc2C(C)(C)C12C=Cc1cc(O)ccc1O2 (configuration not stated) | 1.0 | 14.8 | 29.8* | 4.4 | 6.1 | 0.7
SMILES | SUMO HTRF inh | G6PDH counter | PfM18AAP inh | PHOSPHO1 block | HDAC3 inh | p97 inhibitor
COc1cccc(/C=C/C(=O)NNC(=O)c2cc(C)oc2C)c1 | . | . | . | . | -3.4 | .
Cc1cc2nnc(SCC(=O)N(C)C3CCS(=O)(=O)C3)n2c2ccccc12 (configuration not stated) | 6.9 | -0.9 | 3.3 | 32.1 | -7.6 | -3.5
CC(C)(O)CC[C@H](OC(=O)c1ccccc1)[C@](C)(O)[C@H]1CC[C@@]2(O)C3=CC(=O)[C@@H]4C[C@@H](O)[C@H](O)C[C@]4(C)C3CC[C@]12C (some centres not stated) | 13.2 | . | -9.2 | 4.7 | -2.6 | .
O=C(NCc1ccco1)C1CC(c2ccc(C(F)(F)F)cc2)=NO1 (configuration not stated) | . | . | . | . | 2.7 | .
C[n+]1c2n(c3ccccc31)N=C(c1ccccc1)CS2 | 3.3 | 2.6 | 11.2 | 12.3 | 31.2* | 1.8
O=C(O)c1cccc(-n2cccc2/C=C2/NC(=O)N(c3ccc(Cl)cc3)C2=O)c1 | 90.0* | 5.9 | 4.4 | 16.1 | . | 17.9*
